Experimental findings from PubChem BioAssay (NCATS) are described below.

“And” between values parts separate entries of the source, which are not always exact repeats. Equal entries are not always repeated. Inconclusive results are not listed. Some compounds were tested as several samples or in several runs, with calls that do not always agree. Unmarked numbers belong to inactive results. The call rests on the fitted dose curve; in most records, active means well fitted inhibition curve with a large enough effect; inconclusive means small, poorly fitted or top-dose-only effect; inactive means flat fitted curve, though single readings scatter. Where a SMILES comes first, the peptide text is derived from it. Bridges are numbered along the chain shown (N, C = ends). [ ]: non-standard residue; d: D form. Orn = NCCC[C@H](N)C(=O)O; Mpa = O=C(O)CCS
On the % scale 0 is the no-effect control and ±100 the full control effect.

This assay is described as follows: Drug repurposing screens with cells derived from glioblastoma tumor samples (AID 1345199). Further: nearly all actives have a fitted effect of over 40% in size. The following applies: GBM patient neurospheres viability, ATP luminescence, 48 h; at 46.1 µM (top of the series); tumour line C. In outline:
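Primary testing used CD133+ neurospheres from four GBM patients, seven concentrations, 48 h exposure and ATP-based viability; confirmation added three slower-growing patient lines.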
On to `CCCCCCCC(=O)CC[C@@H]1[C@@H](C/C=C\CCCC(=O)OC(C)C)[C@@H](O)C[C@H]1O`, for which the activity, negative = cell killing is -21.1%.
As for `N[C@@H](C(=O)N[C@H]1C(=O)N2C(C(=O)O)=C(Cl)CC[C@H]12)c1ccccc1`, the activity, negative = cell killing was -12.4%.
For `O.O=C([O-])CC([S-])C(=O)[O-].[Au+].[Na+].[Na+]` (configuration not stated) the value was 15.2%.
Take `CC(=O)O[C@H]1CC[C@@]2(C)C(=CC[C@@H]3[C@@H]2CC[C@]2(C)C(c4cccnc4)=CC[C@@H]32)C1`: the activity, negative = cell killing was -13.1%.
Consider `O=C(Cn1cnnn1)N[C@@H]1C(=O)N2C(C(=O)O)=C(CSc3nncs3)CS[C@H]12`, for which the activity, negative = cell killing was 1.48% and -8.58%.
Regarding `Cc1cc(Nc2ccccc2C(=O)O)ccc1Cl`, the activity, negative = cell killing was -18%.
For `OCC(O)COc1ccc(Cl)cc1` (configuration not stated) the value was -6.48%.
For `O=C1O[C@@H]2[C@@H](O)[C@H](O)O[C@@H]2[C@H]1O` the value was -14%; for `NCCC[C@H](N)C(=O)O`, -18.4%; for `CS(=O)(=O)OCCCNCCCOS(C)(=O)=O`, 2.38%.
`CCOC(=O)COc1ccc2c(C)c(CCN(CC)CC)c(=O)oc2c1`: the activity, negative = cell killing is -14.9%.
Next, `C/C(=C(\CCOC(=O)c1ccccc1)SS/C(CCOC(=O)c1ccccc1)=C(/C)N(C=O)Cc1cnc(C)nc1N)N(C=O)Cc1cnc(C)nc1N`: -22.5%; `CCC(=O)Oc1ccc2c(c1)CC[C@@H]1[C@@H]2CC[C@]2(C)[C@@H](OC(=O)CC)CC[C@@H]12`: -12.6%; `CCC(=O)OCC(=O)[C@@]1(OC(=O)CC)[C@@H](C)C[C@H]2[C@@H]3CCC4=CC(=O)C=C[C@]4(C)[C@@]3(Cl)[C@@H](O)C[C@@]21C`: -19%.
With `Nc1ncnc(Nc2ccc(Cl)cc2)n1`, the activity, negative = cell killing is -9.25%.
With `O=P(O)(O)OC(Cn1cncn1)(Cn1cncn1)c1ccc(F)cc1F`, the activity, negative = cell killing is 14%.
For `NCCC(=O)[N-][C@@H](Cc1cnc[nH]1)C(=O)O.[Zn]` the value was 0.418%; for `CN(C(=O)CO)c1c(I)c(C(=O)NCC(O)CO)c(I)c(C(=O)NCC(O)CO)c1I` (configuration not stated), -4.09%.
On to `CCC(C)(C)OC(=O)N[C@@H](Cc1c[nH]c2ccccc12)C(=O)N[C@@H](CCSC)C(=O)N[C@@H](CC(=O)O)C(=O)N[C@@H](Cc1ccccc1)C(N)=O`, for which the activity, negative = cell killing was -14.8%.
For `O=C(O)c1cc2ccccc2c(Cc2c(O)c(C(=O)O)cc3ccccc23)c1O` the value was -1.97%.
For `CCOc1ccc(C[C@H]2NC(=O)CCSSC[C@@H](C(=O)N3CCC[C@H]3C(=O)N[C@@H](CCCN)C(=O)NCC(N)=O)NC(=O)[C@H](CC(N)=O)NC(=O)[C@H]([C@@H](C)O)NC(=O)[C@H]([C@@H](C)CC)NC2=O)cc1` ([Mpa][dY](Et)ITNCP[Orn]G-NH2; disulfide 1-6) the value was 3.43%; for `c1cnc2cc3c(cc2n1)[C@@H]1CNC[C@H]3C1`, -0.703%; for `O=S(=O)(O)Oc1ccc(C(c2ccc(OS(=O)(=O)O)cc2)c2ccccn2)cc1`, 10.6%.
For the compound `CO[C@H]1[C@@H](O)[C@H](N)[C@@H](O[C@H]2O[C@H]([C@H](C)N)CC[C@H]2N)[C@H](O)[C@@H]1N(C)C(=O)CN`, the activity, negative = cell killing was -7.2%.
Next, `CCCCOC(=O)C(=O)Nc1cccc(-c2nn[nH]n2)c1`: -2.11%; `CC(=O)[C@@]1(O)CC[C@H]2[C@@H]3C=C(Cl)C4=CC(=O)CC[C@]4(C)[C@H]3CC[C@@]21C`: -23.8%.
Next, `CC1(C)S[C@@H]2[C@H](NC(=O)[C@H](N)c3ccccc3)C(=O)N2[C@H]1C(=O)OCOC(=O)[C@@H]1N2C(=O)C[C@H]2S(=O)(=O)C1(C)C`: -15.8%; `COc1ccc(CNCC(O)COc2ccc3[nH]c(=O)ccc3c2)cc1OC` (configuration not stated): 15.6%.
Consider `NC(=O)C[C@@H](N)C(=O)O`, for which the activity, negative = cell killing is 22.9%.
Next, `O=C(O)[C@@H](O)[C@H](O)[C@H](O)[C@@H](O)C(=O)O` (tested in a mixture with another compound): -8.08%; `CC(C(=O)O)c1ccc(C2CCCCC2)c2ccccc12` (configuration not stated): -7.75%.
Next, `CO[C@@H]1[C@@H](O[C@@H]2O[C@H](C)[C@@H](O[C@H]3C[C@@](C)(O)[C@@H](OC(=O)CC(C)C)[C@H](C)O3)[C@H](N(C)C)[C@H]2O)[C@@H](CC=O)C[C@@H](C)[C@@H](O)/C=C/C=C/C[C@@H](C)OC(=O)C[C@H]1O`: -11.8% and -30.6%.
